Screening results: PubChem, National Center for Advancing Translational Sciences (NCATS)
Hits are enriched below; roughly 13% of the tested compounds scored in any of these assays.
MARV entry inh: inhibitors of Marburg virus binding or cell entry | Marburg virus pseudotyped entry inhibition, cell reporter | Potency, µM (titrated, usually from 37.8 µM), for the others: at the top dose activity change, negative = inhibition, usual class: inhibitors | actives 1.8% (n = 300,000); calls by dose curve; tested in HEK293 cells; also: potency is read from the fitted curve at half-maximal effect; % is scaled to controls: 0 for no effect and ±100 for the full control effect
Lassa entry inh: inhibitors of Lassa virus binding or cell entry; actives 1.2% (n = 300,000); Lassa virus pseudotype entry inhibition, cell reporter; Potency, µM (doses to about 37.9 µM), for the others: at the highest dose activity change, negative = inhibition, hits mostly inhibitors; AID 540256; calls by dose curve; tested in HEK293 cells; also: potency is read from the fitted curve at half-maximal effect; % is scaled to controls: 0 for no effect and ±100 for the full control effect; nearly all actives have a fitted effect of over 50% in size
CHX counter: counter-screen for Shiga toxin inhibitors: cycloheximide protein synthesis inhibition; actives 12% (n = 300,000); cell reporter, cycloheximide protein synthesis inhibition counterscreen; max response, %; AID 2314; in the data active = max response mostly above about 13%, no sharp cut-off; inactive = mostly below about 14%; also: read at 38.3 µM for the half of the compounds with a filed dose; 0% is about no effect
HCV inh: inhibitors of hepatitis C virus infection. Huh7.5.1 HCVcc-Cre infection, luciferase reporter, 44 h. Potency, µM (doses to about 41.8 µM), inactives show at the highest dose activity change, negative = inhibition, usual class: inhibitors. actives 3.4% (n = 340,000). AID 651820; active = well fitted inhibition curve with a large enough effect; inconclusive = small, poorly fitted or top-dose-only effect, or another doubt; inactive = no such curve, though single readings can be large or run the other way; also: potency is read from the fitted curve at half-maximal effect; % is scaled to controls: 0 for no effect and ±100 for the full control effect
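Antiviral activity was scored by luciferase reporter output from cells infected with HCVcc-Cre (~0.5 moi) in presence of compound, 44 h infection period, cells seeded 1,000/well 4 h prior.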
FMDV antiviral: antivirals against foot and mouth disease virus | FMDV antiviral cell-based qHTS | Potency, µM (top dose mostly 57.9 µM), without a hit: top-dose activity change, negative = inhibition, most hits filed as inhibitors | actives 1.2% (n = 410,000) | AID 1159524; calls by dose curve; tested in HEK293T cells; also: read-out not given here; potency is read from the fitted curve at half-maximal effect; % is scaled to controls: 0 for no effect and ±100 for the full control effect; nearly all actives have a fitted effect of over 45% in size
Shiga toxin inh: inhibitors of Shiga toxin in Vero cells | Vero cells, Shiga toxin protein synthesis inhibition reporter | inhibition, % at 38.7 µM | actives 9.2% (n = 290,000) | AID 2315; in the data active = inhibition mostly above about 28%, no sharp cut-off; inactive = mostly below about 43%; also: 0% is about no effect
An asterisk follows results filed as active; ? = inconclusive; . = not tested or not shown; + = active, no number; [ ] = remark or other dose.

SMILES	MARV entry inh	Lassa entry inh	CHX counter	HCV inh	FMDV antiviral	Shiga toxin inh
COc1ccc(CCNC(=O)C23CCC(C)(C(=O)O2)C3(C)C)cc1OC (stereo not given)	.	.	-1.1	13.2%	-0.6%	-5.3
CCOc1ccccc1Nc1nnc(C)c(=O)[nH]1	5.2%[46.1 µM]	-4.5%	-2.2	-0.9%	6.1%	-16.4
COC(=O)c1ccccc1NC(=S)NC(=O)c1ccccc1	-3.3%	3.0%	9.0*	8.8%	0.0%	48.6
CCOC(=O)Cc1csc(N/N=C/c2ccc(Cl)cc2)n1	?	-8.8%	30.7*	-11.8%	-29.0%	53.2*
Cc1ccccc1N(CC(=O)NCCSc1ccccn1)S(=O)(=O)c1ccccc1	-23.5%[46.1 µM]	5.3%	-2.2	13.5%	-1.9%	-12.7
CN(C)c1cccc(C(=O)NCC(c2ccco2)N(C)C)c1 (stereo not given)	?	9.7%[46.1 µM]	36.9*	13.8%	13.4%	75.1*
COc1ccc(-c2csc(C)n2)cc1Br	?	5.0%[46.1 µM]	35.2*	-19.3%	0.8%	74.5*
COc1ccc(-c2cc(C(F)(F)F)n3ncc(C(=O)N(C)Cc4ccccc4)c3n2)cc1	?	?	16.9	?	?	16.4
CCSc1nncn1/N=C/c1ccc(OC)c(OC)c1	5.6%[46.1 µM]	-5.5%	21.1*	7.9%	29.6%	32.0*
CN=C1CC(SC)=C1c1ccc(C)cc1	-23.1%	?	-1.3	11.5%	31.6µM*	13.8
Cc1nnc(N/N=C/c2cccc(C(F)(F)F)c2)n1N	?	1.0%	8.8	20.2%	10.7%	-4.1
O=C(OCc1cccc([N+](=O)[O-])c1)c1cnccn1	.	.	-3.9	3.9%	-15.8%	2.5
COc1ccc(NC(=O)c2cc(-c3ccccc3Cl)on2)cc1OC	-0.4%[46.1 µM]	4.7%[46.1 µM]	0.5	9.6%	14.8%	33.3
CC(=O)c1c(C)[nH]c(C(=O)N2CCN(c3ccc(F)cc3)CC2)c1C	1.2%	4.5%	9.4	-13.3%	-27.2%	-6.4
CN(C)C(=O)c1ccc(-c2cncnc2Nc2ccc(F)cc2)cc1	.	.	.	.	27.9%	.
Cc1nnc(NC(=O)CSc2nnc(C(C)NC(=O)c3ccccc3F)n2C)s1 (stereo not given)	-5.0%[46.1 µM]	7.6%[46.1 µM]	-3.2	14.5%	15.7%	-6.3
CNc1ccc(/C=C(\C#N)C(=O)Nc2ccccn2)cc1[N+](=O)[O-]	-7.5%[46.1 µM]	?	-3.6	0.0%	32.0%	-6.1
CCc1nnc(NC(=O)c2ccc(NC(=O)C(C)C)cc2)s1	.	.	41.1*	-19.1%	53.7%	98.9*
O=[N+]([O-])c1ccc(NNC(=S)Nc2ccccc2)cc1	?	-0.6%	37.1*	11.2µM*	-1.0%	97.3*
O=C(NCCc1nc2ccccc2[nH]1)c1ccc(Cl)c([N+](=O)[O-])c1	3.1%	1.1%	-1.5	8.7%	-24.0%	-6.2
COc1ccc(OC)c(/C=N\NC(=O)c2ccc(-c3ccccc3)cc2)c1	-11.1%	?	-1.6	?	-19.5%	-11.7
Cc1cc2cc(OCc3ccccc3)ccc2n1C	.	.	24.8*	11.4%	52.9%	31.0*
O=C(NC(=S)Nc1ccc2c(c1)OCO2)c1ccc(Cl)cc1	-2.5%	?	76.4*	17.0%	111.1%	107.9*
COc1ccc(C(=O)NCC(=O)N2CCCCC2)cc1OC	.	.	10.6	15.1%	-18.4%	21.7
O=C(O)c1cc(Oc2ccc([N+](=O)[O-])cc2)cc(Oc2ccc([N+](=O)[O-])cc2)c1	.	.	-7.1	.	0.0%	-7.9
SMILES	MARV entry inh	Lassa entry inh	CHX counter	HCV inh	FMDV antiviral	Shiga toxin inh
Cn1c(SCc2c(F)cccc2Cl)nnc1-c1cccs1	?	?	27.8*	4.2%	88.0%	68.3*
O=C(CCNS(=O)(=O)c1cccc2nsnc12)N1CCN(c2ccccn2)CC1	0.0%	.	-4.3	.	.	13.1
CC(C(=O)NCCN1CCOCC1)c1ccc([N+](=O)[O-])cc1 (stereo not given)	-1.3%	-2.9%	-1.8	8.2%	-5.7%	-10.5
O=[N+]([O-])c1cccnc1Oc1cc(Cl)c(Cl)cc1Cl	.	.	.	.	0.0%	.
CC1=NN(C(C#N)c2ccccc2C)C(c2ccccc2)C1 (stereo not given)	.	.	-0.7	11.6%	-14.1%	25.8
CSCc1cc(N(C)c2ccccc2)nc(-c2ccccn2)n1	.	.	-3.7	2.82µM*	0.0%	-10.8
COc1ccc(CC(=O)Nc2ccc(/C(C)=N/NC(=O)c3ccc(OC)cc3OC)cc2)cc1	-3.0%[46.1 µM]	11.4%[46.1 µM]	28.0*	-12.4%	7.7%	50.4*
